According to the supplement of paper PMC3545927:
Some of the results follow. The hit rate among all sequences tested is not known here.

Biological target: furin, P09958
Experiment: furin cleavage Z-score vs untreated control; higher = more cleavage, active = 3.5 or more, inactive = 1 or less, 8 variable residues between constant flanks
Procedure, shortened: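 Peptides 8 residues long, fused to a cDNA oligonucleotide, were fixed to magnetic beads by the N-terminus and exposed to purified furin. The 0.01 ml reactions contained 50 mM HEPES pH 7.5 with CaCl2 and NaCl at 1:10 enzyme:substrate and ran 7.5, 15 or 30 min. For the cleavage Z-score, log counts of sequenced released DNA were compared with furin-free reactions, lowess-adjusted and scaled by median absolute deviation.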

Chain of furin, P09958 (P09958 whole entry): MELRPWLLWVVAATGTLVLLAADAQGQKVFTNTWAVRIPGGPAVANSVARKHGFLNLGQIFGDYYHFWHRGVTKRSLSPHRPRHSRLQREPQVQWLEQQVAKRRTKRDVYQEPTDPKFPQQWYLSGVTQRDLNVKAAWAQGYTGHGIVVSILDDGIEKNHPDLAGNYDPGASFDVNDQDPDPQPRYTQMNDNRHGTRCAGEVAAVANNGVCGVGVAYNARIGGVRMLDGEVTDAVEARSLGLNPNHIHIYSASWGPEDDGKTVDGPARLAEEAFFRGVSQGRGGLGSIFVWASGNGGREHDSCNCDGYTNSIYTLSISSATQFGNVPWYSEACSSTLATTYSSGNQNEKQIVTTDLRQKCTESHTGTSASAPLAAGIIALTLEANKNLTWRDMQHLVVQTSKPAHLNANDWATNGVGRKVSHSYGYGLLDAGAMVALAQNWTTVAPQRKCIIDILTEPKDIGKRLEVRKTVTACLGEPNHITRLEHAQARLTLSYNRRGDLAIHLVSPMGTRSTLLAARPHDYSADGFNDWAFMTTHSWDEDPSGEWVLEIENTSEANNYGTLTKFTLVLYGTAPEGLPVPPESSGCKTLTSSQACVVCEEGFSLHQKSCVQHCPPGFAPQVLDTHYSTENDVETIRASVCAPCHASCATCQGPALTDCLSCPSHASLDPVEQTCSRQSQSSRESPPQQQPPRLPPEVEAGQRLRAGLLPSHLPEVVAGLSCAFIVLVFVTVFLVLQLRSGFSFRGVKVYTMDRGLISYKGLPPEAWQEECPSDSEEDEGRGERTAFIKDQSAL

| Sequence | furin cleavage Z-score (7.5 min) | furin cleavage Z-score (15 min) | furin cleavage Z-score (30 min) |
| --- | --- | --- | --- |
| CAEQVTSTWVAGNASASA [HC2182] | 1.33 | -1.99 (inactive) | 0.572 (inactive) |
| CAVVCCSSSYAGNASASA [HC2057] | 0.153 (inactive) | -0.457 (inactive) | -1.02 (inactive) |
| CAVPESDAAAAGNASASA [HC1128] | -0.849 (inactive) | -1.42 (inactive) | -1.68 (inactive) |
| CAVKPRPARSAGNASASA [FS-1499] | 10.9 (active) | 11.1 (active) | 7.25 (active) |
| CARLRKQARAAGNASASA [FS-2711] | 0.606 (inactive) | 1.95 | 3 |
| CADLGRPARSAGNASASA [FS-1447] | -0.204 (inactive) | -0.114 (inactive) | 1.88 |
| CALPRRPARSAGNASASA [FS-1231] | 5.68 (active) | 6.25 (active) | 4.95 (active) |
| CAVPRRPARAAGNASASA [FS-150] | 9.11 (active) | 8.34 (active) | 7.62 (active) |
| CAVTPCAAEEAGNASASA [HC1376] | -0.828 (inactive) | -1.48 (inactive) | -0.78 (inactive) |
| CAVVCCSYSYAGNASASA [HC2049] | 0.949 (inactive) | 0.0975 (inactive) | -1.13 (inactive) |
| CARFKRQTSYAGNASASA [FS-2923] | 8.28 (active) | 8.05 (active) | 8.39 (active) |
| CASTPCSAHPAGNASASA [HC2579] | -0.671 (inactive) | 0.373 (inactive) | 0.672 (inactive) |
| CAVVCCSTSYAGNASASA [HC2058] | 1.72 | 0.804 (inactive) | 2.04 |
| CARFPRAAHPAGNASASA [FS-2139] | 3.15 | 2.75 | 4.11 (active) |
| CARLDRSYSYAGNASASA [FS-2986] | 0.288 (inactive) | -0.0412 (inactive) | -1.47 (inactive) |
| CARFPRAYSYAGNASASA [FS-2924] | -0.296 (inactive) | 0.732 (inactive) | 4.36 (active) |
| CAVVCCMMSYAGNASASA [HC108] | 0.208 (inactive) | 0.787 (inactive) | 1.59 |
| CARFPRTWWQAGNASASA [FS-1949] | 0.217 (inactive) | -0.0617 (inactive) | 0.886 (inactive) |
| CAMWECSQHLAGNASASA [HC1688] | 0.266 (inactive) | 1.15 | 1.3 |
| CADTPCSGSWAGNASASA [HC1831] | -0.725 (inactive) | -0.574 (inactive) | -0.127 (inactive) |
| CALGVRVCEKAGNASASA [HC1453] | -0.269 (inactive) | -0.873 (inactive) | -1.56 (inactive) |
| CAIAAAGQLDAGNASASA [HC1640] | 0.168 (inactive) | -0.469 (inactive) | -1.87 (inactive) |

| Sequence | furin cleavage Z-score (7.5 min) | furin cleavage Z-score (15 min) | furin cleavage Z-score (30 min) |
| --- | --- | --- | --- |
| CAKRSRRIRPAGNASASA [FS-1461] | -0.256 (inactive) | 1.6 | 0.134 (inactive) |
| CAKRLRRRREAGNASASA [FS-1224] | 6.7 (active) | 5.88 (active) | 4.7 (active) |
| CAKRARVVREAGNASASA [FS-262] | 9.07 (active) | 8.16 (active) | 7.16 (active) |
| CASRDRRRREAGNASASA [FS-195] | 10.8 (active) | 10.8 (active) | 7.22 (active) |
| CAFLATCINGAGNASASA [HC695] | -1 (inactive) | -1.97 (inactive) | 0.404 (inactive) |
| CALVGSATLCAGNASASA [HC293] | -0.853 (inactive) | -0.387 (inactive) | -0.923 (inactive) |
| CARREVPCHRAGNASASA [HC2433] | 0.899 (inactive) | 1.63 | 1.91 |
| CAREPRLVGGAGNASASA [FS-2136] | -1.44 (inactive) | -0.28 (inactive) | 0.256 (inactive) |
| CAATCINGVCAGNASASA [HC696] | -1.44 (inactive) | -0.421 (inactive) | -0.171 (inactive) |
| CARPGRLDRHAGNASASA [FS-917] | 1.02 | -0.871 (inactive) | 0.899 (inactive) |
| CARHGRRRRHAGNASASA [FS-1156] | 10.6 (active) | 11.5 (active) | 8.22 (active) |
| CAAAWETARHAGNASASA [HC1568] | 0.137 (inactive) | 0.318 (inactive) | -0.358 (inactive) |
| CAFQNRRARHAGNASASA [FS-1589] | 9.77 (active) | 11.1 (active) | 10.3 (active) |
| CAFVAPGERPAGNASASA [HC911] | -1.27 (inactive) | -0.656 (inactive) | -0.848 (inactive) |
| CAYRCRRPRHAGNASASA [FS-1621] | 0.22 (inactive) | 1.07 | 0.99 (inactive) |
| CATRRRTPRPAGNASASA [FS-1293] | -0.0603 (inactive) | -0.269 (inactive) | 0.573 (inactive) |
| CASTRRRPRHAGNASASA [FS-1170] | 4.52 (active) | 3.46 | 2.74 |
| CAFSPRRHWTAGNASASA [HC307] | 0.332 (inactive) | -0.669 (inactive) | -0.85 (inactive) |
| CAAAARRRRHAGNASASA [FS-638] | 5.47 (active) | 5.84 (active) | 3.86 (active) |
| CATWVLVGGVAGNASASA [HC990] | 0.127 (inactive) | -1.42 (inactive) | 0.528 (inactive) |
| CAAYAAQGYKAGNASASA [HC782] | -0.0157 (inactive) | -1.07 (inactive) | -0.556 (inactive) |
